The structures appear in SMILES notation. The campaign covered roughly 48,000 compounds. About 13,000 (27%) showed an effect of 50% or more. The list shows a part of the results.

This is an account of results in ChEMBL document CHEMBL3988442, “University of Dundee, Small-Polar-MMV Screening Library” (2021).

This experiment has as its system Wolbachia pipientis. Kind of experiment: Anti-Wolbachia Cell-Based Screen. It is filed as functional. Also noted: scale not given: in the data most compounds retested in dose-response had high values. The settings on record: 5 µM.
Regarding `CC(C)c1n[nH]c(C2CN(C(=O)c3csnn3)CCO2)n1` (stereo unspecified), the “Percent Effect” value was 4.906%. Then `NC(=O)CCCNC(=O)CCc1cc(Br)cs1`, with 8.374%; and `COc1ccc(-c2noc(C3=NN(C)C(=O)CC3)n2)cc1OC`, with -3.216%.

For the compound `CN(c1ccncn1)C1CC2(CCN(C(=O)Cc3cccs3)C2)C1` (stereo unspecified), the “Percent Effect” value was 98.18%. Then `CN(C)c1ccc(NC(=O)N2CCCCCC2c2ccncc2)cn1` (stereo unspecified), with 0.3778%. As for `CN(C)c1ncc(-c2ccc(C(N)=O)cc2)c(C2CCNC2)n1.Cl` (stereo unspecified), the “Percent Effect” value is recorded as 101.4%. Turning to `CCOCC1CN(C(=O)Cc2ccccn2)Cc2c1cnn2C.O=C(O)C(F)(F)F.O=C(O)C(F)(F)F` (stereo unspecified), the “Percent Effect” value is recorded as -14.09%.

On to `CC(C)CNC(=O)c1ccc(NC(=O)NC(C)(C)CO)cc1Cl`, for which the “Percent Effect” value is given as -9.16%. Then `CCN(C)C(=O)c1cccc(S(=O)(=O)NCCc2csc(N)n2)c1`, with -2.209%; and `O=c1[nH]c(-c2ccncc2)ncc1-c1ccnc(NC2CCCCC2)n1`, with 85.21%; and `O=C(O)C(F)(F)F.O=C(c1ccsc1)N1CCO[C@@H]2CN(Cc3ccco3)CC[C@@H]2C1`, with 99.14%. With `CC(c1cccc(-c2ncc(C#N)c(N)n2)c1)N(C)C` (stereo unspecified), the “Percent Effect” value was determined as 111.9%. Then `Cn1nc(C2CN(C(=O)c3cscn3)C2)c2nccnc21`, with -8.374%; and `CCN1C(=O)CCC12CCN(S(=O)(=O)c1ccccc1)CC2`, with -5.531%. In the case of `Cc1nc(CN2CCN(c3ccc4nncn4n3)C(C)C2)oc1C` (stereo unspecified), the “Percent Effect” value was 98.31%. Then `COc1ccc(CC(=O)N2CCCC2Cn2cc(C)cn2)c(OC)c1` (stereo unspecified), with 126.4%. Then `COCC(=O)NC[C@@]1(COc2cnccn2)C[C@@H](O)[C@@H](O)C1.Cl`, with -5.232%; and `CCC(=O)N(CC(N)=O)Cc1cccc(Oc2ccccc2)c1`, with 9.242%; and `Cc1ccc(CNCC2Cn3nncc3CO2)s1` (stereo unspecified), with 98.39%. Then `O=C(C1CC1)N1CCN2C[C@@H](CO)[C@H](c3ccccc3)[C@H]2C1`, with 89.49%. Turning to `CCc1nc(CN2CCCN(C(=O)CCSC)CC2)cs1`, the “Percent Effect” value is given as -7.739%. Then `O=C1CN(Cc2cc(O)c3cccc(F)c3n2)CCN1C1CCCC1`, with -1.558%; and `Cc1nccc([C@@H]2C[C@@H]3CCN(S(C)(=O)=O)C[C@H]3O2)n1`, with -4.62%. Then `CCc1nccn1C1CCCN(C(=O)c2cc3nc(C)ccc3o2)C1` (stereo unspecified), with -10.67%; and `O=C(CS(=O)(=O)Cc1ccccc1)NCc1ccccc1F`, with -49.77%.

Take `Cc1cc(C)nc(Nc2cccc(C3CCCN(CC4CC4)C3)n2)n1` (stereo unspecified): the “Percent Effect” value is 109.6%. Regarding `COCCN1C[C@H]2CC[C@@H]1CN(Cc1cc(=O)c3cc(C)ccc3[nH]1)C2`, the “Percent Effect” value stood at -2.085%.

Regarding `CC(C)(C)c1cc2ncn(CCCN3CCCCC3CO)c(=O)c2s1` (stereo unspecified), the “Percent Effect” value was 91.32%. Then `CCC(CC)c1cc(C(=O)N2CCN(C(C#N)C(C)C)CC2)on1` (stereo unspecified), with -14.62%. Regarding `COc1ccc(CNC2(Cc3cc(CC(C)C)on3)COC2)cc1`, the “Percent Effect” value is 1.284%. Then `c1ccc2c(c1)COC1(CCCCC1)N2`, with 87.69%; and `COc1cc([C@@H]2N[C@H](c3nccs3)Cc3ccsc32)cc(OC)c1OC`, with 111.7%; and `Cc1ccc(N2CCCC3(COCCN(c4ncccn4)C3)C2)nn1.O=C(O)C(F)(F)F` (stereo unspecified), with 82.98%. For the compound `Cc1ccccc1N1CCN(C(=O)c2ccc[nH]2)C(C)C1` (stereo unspecified), the “Percent Effect” value is -11.11%. Then `CN(Cc1ccccc1)CC1CC2(CO1)CN(Cc1nccs1)C2` (stereo unspecified), with 11.68%. Then `CN(C)Cc1ccc(NC(=O)c2nccn3ccnc23)cc1`, with 4.692%.

On to `O=C(NC1CC1)c1cc(NC(=O)N2CCOCC2)ccc1Cl`, for which the “Percent Effect” value was -10.77%. Then `CNc1cc(C)nc(N2CCC3(CC2)[C@H](O)C[C@@H]3OCCN(C)C)n1`, with -28.04%; and `O=C(c1ncccc1O)N1CCc2c(ncnc2N2CCOCC2)C1`, with -10.43%. As to `c1ccc(-c2cnc(CN3CCCC3Cn3cncn3)o2)cc1` (stereo unspecified), the “Percent Effect” value came to -9.309%. Then `COc1ccc(-c2csc(-c3cccc(C(=O)O)c3)n2)cc1OC`, with -12.11%; and `Cc1nn(C)c(Cl)c1C1CCCN1C(=O)c1cc[nH]n1` (stereo unspecified), with -2.963%; and `COc1ccc(OC)c(CN2CCC(c3cc(O)nc(C)n3)C2)c1` (stereo unspecified), with 99.72%. Then `Cc1nnc2n1CCN(C(=O)c1cc(C)n(-c3ccccn3)c1C)C2`, with -6.785%. For `CCN(CC)CCn1cc(NC(=O)c2ccccc2OC)cn1`, the “Percent Effect” value was 7.312%.

On to `Cc1cc(C(=O)N2CCn3cnc(COCC4CC4)c3C2)no1`, for which the “Percent Effect” value was -11.47%.

As to `CCn1cc(N2Cc3nc(N4CCN(C)CC4)ncc3C2=O)cn1`, the “Percent Effect” value was -2.562%. Then `C1CCC(c2nnc3sc(C4CCCO4)nn23)C1` (stereo unspecified), with 107.8%; and `N#Cc1ccc(OC2CCN(C(=O)c3ccc4c(c3)OCO4)CC2)nc1`, with -4.84%; and `CN1CCN(C2CCN(CCOc3ccccc3F)CC2)C1=O`, with 107.7%.

Turning to `CCc1nc(C(=O)N2CCN(C(=O)CCc3ccccc3)CC2)c[nH]1`, the “Percent Effect” value came to -3.201%. Then `O=C1CCC2(CCN(Cc3ccc(F)cc3Cl)CC2)CN1CCO`, with -18.28%; and `Cc1nnc2n1CCN(CCC(=O)Nc1sccc1C#N)C2`, with 5.791%; and `CCc1[nH]ncc1C(=O)N1CCCC(n2ccnc2C(C)C)C1` (stereo unspecified), with -14.63%. Then `Cc1cnc(C(=O)N2CCC3(CCCN(c4nncs4)C3)C2)cn1` (stereo unspecified), with -22.67%; and `COc1ccc(C(=O)Nc2ccccc2C(C)C)c(OC)n1`, with 169%; and `CN(Cc1cccs1)C(=O)CN1C(=O)c2cc(Cl)c(Cl)cc2C1=O`, with 78.58%. Then `O=C(O)C(F)(F)F.O=C(O)C(F)(F)F.c1cnc(N2CC[C@@H](N3CCOCC3)[C@@H]2Cc2ccncc2)nc1`, with -7.245%; and `Cc1nc(C)c(CN2CCOC[C@H](Oc3cnccn3)C2)s1`, with -6.668%; and `CN(Cc1ncnn1C)C1CCN(c2sccc2C#N)C1=O` (stereo unspecified), with 7.621%.

Consider `Cc1cc(F)ccc1C(=O)N1C[C@@H]2COC[C@]2(COCC2CC2)C1`, for which the “Percent Effect” value is 3.024%. For the compound `CCc1nc(NCC2CCCN(C(=O)C3CC3)C2)c2cnn(C)c2n1` (stereo unspecified), the “Percent Effect” value was determined as 149.3%. Then `Cc1cnccc1N1CCCN(C(=O)CCCn2ccnc2C)CC1`, with -4.474%.

For the compound `CCCN(C(=O)c1cnc(C)cn1)c1nc2c(s1)CCc1c-2cnn1C`, the “Percent Effect” value is listed as 90.09%. Then `COc1ccc(C2SC(C)=Nc3c2c(=O)[nH]n3C2CCCCC2)cc1O` (stereo unspecified), with 9.619%; and `CCc1ncc(CN(C)C(=O)Nc2cccnc2N2CCCC2)s1`, with 10.11%; and `CN(C)CCN1C(=O)CCCC12CCCN(C(=O)c1cc[nH]n1)C2.O=C(O)C(F)(F)F` (stereo unspecified), with 101.5%. Take `CCN1CCC(Cn2ccc3ccc(C(=O)OC)cc3c2=O)C1` (stereo unspecified): the “Percent Effect” value is on record as -7.454%. On to `Cc1ccc(C(NC(=O)CN2CCc3c(ncn3C)C2)C2CC2)cc1` (stereo unspecified), for which the “Percent Effect” value is 0.6431%.

`COc1cccc2c1OCCCN(c1nc(N)nc3c1CCNC3)C2`: the “Percent Effect” value is -2.498%. In the case of `Cc1cnn(CC2CN(Cc3nc4cccnc4[nH]3)CCO2)c1` (stereo unspecified), the “Percent Effect” value is 117.2%.

Take `COC(=O)[C@@H]1Cc2ncn(C)c2CN1S(=O)(=O)c1ccc(OC)cc1`: the “Percent Effect” value is 2.654%. Then `CCN(CC)C(=O)C1CCN(C(=O)Nc2cccnc2OC)CC1`, with 6.94%; and `CC(C)S(=O)(=O)NCC1CCCN(C(=O)c2ccc3c(c2)CCC3)C1` (stereo unspecified), with -10.39%. Turning to `Cc1noc([C@H]2C[C@H]3OCC[C@H]3N(S(=O)(=O)C3CC3)C2)n1`, the “Percent Effect” value is 5.212%.

With `Cc1cc(F)c(S(=O)(=O)NCCCN2CCC(O)CC2)cc1F`, the “Percent Effect” value is given as 7.324%.

Consider `FC(F)(F)c1ccc(-c2cc(NC3CCNCC3)nc3[nH]ccc23)nc1`, for which the “Percent Effect” value worked out at -3.524%. Then `CN1CCN(C(=O)C2(S(C)(=O)=O)CCCC2)Cc2ccccc21`, with -5.505%. Then `CN(C)C(=O)COC[C@]12COC[C@H]1CN(Cc1ccoc1)C2`, with -6.231%; and `CCNC(=O)c1nc2c(s1)CCCN2S(C)(=O)=O`, with -29.83%. Then `Cc1c(Cn2cc(Cl)c(N)n2)cnn1C`, with -4.897%; and `Cc1nn(C(C)C)c(C)c1CN1CCC(c2cc(C(C)C)n[nH]2)CC1`, with 4.458%. Consider `C=Cc1ccc(C(=O)N2CCCC(Nc3ccccc3)C2)cc1` (stereo unspecified), for which the “Percent Effect” value is -22.58%. Then `COCCCC1(CO)CCCN(CCOC)C1` (stereo unspecified), with 5.578%; and `Cc1ccc(NC(=O)C(C)N2CCCN(c3nccs3)CC2)c(C)c1` (stereo unspecified), with -5.233%; and `CC(C)Nc1nc2c(s1)C(=O)CN(C)C2`, with 130.6%. Then `O=C(NCc1nnc2n1CCC2)N(Cc1ccc(F)cc1)C1CC1`, with -6.428%. For the compound `N#Cc1ccccc1CN1CCc2sccc2C1`, the “Percent Effect” value is listed as -11.84%. Then `CCOc1ncccc1CNC(=O)c1csc(Br)c1`, with -22.46%; and `CNS(=O)(=O)c1cc(C(=O)N2CCCCCC2CC(C)C)co1` (stereo unspecified), with 3.036%. Then `CC(NC(=O)Nc1cccnc1N1CCOCC1)c1ccccc1` (stereo unspecified), with -4.6%. Then `CC(C)N1CCCC(C(=O)N(C)CCCc2cnn(C)c2)C1` (stereo unspecified), with -3.497%; and `Cc1csc(C(Cc2ccsc2)NC(=O)C2CCN(S(C)(=O)=O)CC2)n1` (stereo unspecified), with 94.26%.

In the case of `Cc1nnsc1C(=O)N1CCCCC1c1cc2nc(C)c(C)c(O)n2n1` (stereo unspecified), the “Percent Effect” value worked out at 136.2%. Regarding `CC(C(=O)Nc1cccc(C(F)(F)F)c1)N(C)CCN1CCOCC1` (stereo unspecified), the “Percent Effect” value was -13.73%. Then `Cn1ncc(C2CC(=O)NCc3nc4ccccn4c32)c1C1CC1` (stereo unspecified), with 1.817%; and `CC(NC(=O)c1cccs1)C(=O)NS(=O)(=O)c1ccc(C#N)cc1` (stereo unspecified), with 8.47%; and `O=C(NCCOCC1CC1)Nc1ccc(F)cc1`, with -7.278%. `O=S(=O)(C1CC1)N1CCc2ncnc(-c3ccsc3)c2CC1`: the “Percent Effect” value is listed as -15.04%. Then `N#Cc1cc(F)c(NCCCOCC2CCOC2)c(F)c1` (stereo unspecified), with -9.574%; and `CCCS(=O)(=O)N1CCOC2(COCCN(C(C)=O)C2)C1` (stereo unspecified), with -8.657%; and `CCCc1nc(C)cc(N2CCC3(CCC(=O)N(CCCO)C3)CC2)n1`, with 11.58%. Then `Fc1cccc(-c2nnn3c2COC(CNCc2ccsc2)C3)c1.O=C(O)C(F)(F)F` (stereo unspecified), with -5.927%; and `O=C(NCc1nc[nH]n1)c1cc(COc2cccc(C(F)(F)F)c2)[nH]n1`, with 0.1207%; and `O=C(CCC1CCCN(S(=O)(=O)C2CC2)C1)Nc1ccc(Cl)cc1` (stereo unspecified), with 0.5143%.

For the compound `CC(C)OCCC(=O)Nc1cc(C(=O)N(C)C(C)C)ccc1Cl`, the “Percent Effect” value was -18.48%.
